E-sel TNF inh: TNF alpha driven E-selectin expression inhibition. HUVEC TNFa-induced E-selectin immunofluorescence, high content. actives 0.71% (n = 120,000). inhibition, % at 2 µM;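 active = inhibition above the batch mean plus 3 SD, and confirmed as a hit on visual image review, cut at about 43% in these data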
CYP2C19 inhib: human CYP2C19 inhibition; P33261; CYP2C19 Supersomes, luciferin-H EGE luminescence, 30 min; inhibition, % at 5 µM; actives 21% (n = 96,000);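 active = CYP2C19 inhibition above a set limit at 5 µM in the primary screen, cut at about 50% in these data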
Target sequence (P33261 whole entry, looked up): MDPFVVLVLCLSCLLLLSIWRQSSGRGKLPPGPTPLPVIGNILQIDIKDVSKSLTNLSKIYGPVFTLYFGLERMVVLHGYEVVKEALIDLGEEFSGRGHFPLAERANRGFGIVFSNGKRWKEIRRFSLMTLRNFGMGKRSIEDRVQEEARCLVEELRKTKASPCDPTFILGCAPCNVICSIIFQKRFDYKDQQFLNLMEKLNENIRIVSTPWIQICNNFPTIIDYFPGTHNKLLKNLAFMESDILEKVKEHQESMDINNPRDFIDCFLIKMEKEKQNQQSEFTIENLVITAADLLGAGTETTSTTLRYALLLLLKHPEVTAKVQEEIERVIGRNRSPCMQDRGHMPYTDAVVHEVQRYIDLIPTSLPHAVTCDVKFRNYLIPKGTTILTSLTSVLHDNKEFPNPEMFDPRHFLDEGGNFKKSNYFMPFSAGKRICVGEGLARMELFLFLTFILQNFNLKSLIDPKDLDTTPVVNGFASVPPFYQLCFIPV
CYP2C9 activ: activators of human CYP2C9; activation factor at 5 µM; P11712; AID 1024; actives 1.4% (n = 96,000); recombinant CYP2C9, luciferin-H conversion, luminescence; hits give high values; factor 1 = untreated enzyme, 0 = blocked;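 active = activation factor of 2 or more for CYP2C9 at a 5 µM dose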
F-actin modifier: alters cytoskeleton assembly in HUVEC cells. HUVEC TNFa F-actin phalloidin imaging, high content. inhibition, % at 2 µM. actives 0.18% (n = 91,000). AID 836;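 active = inhibition above the batch mean plus 3 SD and confirmed as a hit by visual image inspection, cut at about 30% in these data, passing the limit was not always enough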
CYP2C9 inh: inhibitors of human CYP2C9; actives 20% (n = 96,000); CYP2C9 Supersomes, luciferin-H conversion, luminescence; AID 777; inhibition, % at 5 µM; P11712;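 active = blocking of liver enzyme CYP2C9 beyond about 50% at 5 µM, limit read from the data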
CYP2C19 act: increases human CYP2C19 enzyme activity; activation factor at 5 µM; AID 1025; recombinant CYP2C19, luciferin-H EGE luminescence; hits give high values; 0 = fully inhibited enzyme, 1 = untreated enzyme; 96,000 tested, under 10 active;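 active = activation factor of at least 2 at 5 µM in the primary screen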
Of the large screens only hits and unclear results are named; the others gave an inactive call. Hits are enriched below; roughly 22% of the tested compounds scored in any of these assays.

CN1CSC2=C(C#N)C(c3cccc(OCc4ccccc4)c3)CC(=O)N2C1 (stereo not drawn)	CYP2C9 inh 84 (no result: E-sel TNF inh)
COc1ccc(-c2nc(N)n(C(=O)c3cccs3)n2)cc1	none (no result: CYP2C19 inhib, CYP2C9 activ, F-actin modifier, CYP2C9 inh, CYP2C19 act)
Cc1ccc(-c2noc(CSc3ccccc3)n2)cc1	none
CC(O)C1C(=O)OC2(C)CC(C)(C)NC(=S)N12 (stereo not drawn)	none (no result: CYP2C19 inhib, CYP2C9 activ, CYP2C9 inh, CYP2C19 act)
COc1ccc(OCC(=O)Nc2ccc(C)cc2)cc1	CYP2C19 inhib 81.8, CYP2C9 inh 52.0
COc1ccc(S(=O)(=O)N2CCC(C(=O)N3CCc4ccccc4C3)CC2)cc1	CYP2C9 activ 2.8
O=C1CC(c2ccc(Cl)cc2)n2nc(N3C(=O)c4ccccc4C3=O)nc2N1 (stereo not drawn)	none
O=C(NNc1ncc(C(F)(F)F)cc1Cl)c1c(Cl)cccc1Cl	CYP2C9 activ 2.4
CCn1cc(C(=O)N=c2sc3ccccc3n2C)c(=O)c2ccc(C)nc21	none (no result: CYP2C19 inhib, CYP2C9 activ, CYP2C9 inh, CYP2C19 act)
COc1ccc(-c2nnc(CSc3nc4ccccc4c(=O)n3CC(C)C)o2)cc1OC	CYP2C19 inhib 92, CYP2C9 inh 97
CCCCN(Cc1ccccc1)S(=O)(=O)c1cc(Br)cc2c1N(C(C)=O)C(C)C2 (stereo not drawn)	CYP2C9 inh 95 (no result: F-actin modifier)
O=C(CN1CCN(C(=O)c2ccccc2)CC1)Nc1ncc(Br)cc1Br	none
O=C(Cn1cnc2ccccc2c1=O)NCC(=O)N1CCN(Cc2ccc3c(c2)OCO3)CC1	none (no result: F-actin modifier)
COc1ccc(S(=O)(=O)N2CCC(C(=O)N3CCc4ccccc4C3)CC2)cc1C	none
Cc1ccc(CNC(=O)C(NS(=O)(=O)c2cccs2)C(C)C)cc1 (stereo not drawn)	CYP2C19 inhib 85, CYP2C9 inh 52 (no result: E-sel TNF inh)
C=CCc1cccc2cc(NC(C)=O)c(=O)oc12	CYP2C9 activ 2.8 (no result: F-actin modifier)
CCOc1ccc(C(=O)/C=C/c2cn(CN3CCN(C)CC3)c3ccccc23)cc1	CYP2C19 inhib 62, CYP2C9 inh 64
Cc1cc2cc(CNC(=O)c3ccc(S(=O)(=O)N4CCCCC4)cc3)ccc2[nH]1	CYP2C9 inh 79.0
CC(=O)Nc1ccc(N2CCCCC2)c(C(=O)Nc2cccc(C)c2)c1	CYP2C19 inhib 50.3, CYP2C9 inh 56.7
O=C(NCc1cccnc1)c1cccc(S(=O)(=O)N2CCOCC2)c1	CYP2C19 inhib 61.1 (no result: E-sel TNF inh)
COc1ccc(C(C(=O)NC2CCCCC2)N(Cc2cccs2)C(=O)Cc2c[nH]c3ccccc23)cc1 (stereo not drawn)	CYP2C9 inh 68
Cn1c(Oc2ccccc2NCc2cc(Br)ccc2O)cc(=O)n(C)c1=O	CYP2C19 inhib 76, CYP2C9 inh 95
COc1ccccc1-c1nnc(SCc2ccccn2)n1C	none
CCOC(=O)c1cccc(NC2c3ccccc3C(=O)N2Cc2ccco2)c1 (stereo not drawn)	none (no result: E-sel TNF inh)
c1ccc2c(c1)NC1(CCCCCC1)n1c-2nc2ccccc21	CYP2C9 inh 51
O=S(=O)(N1CCCCC1)N1CCN(c2ccccc2F)CC1	none
CCCN(CCC)C(=O)CSc1nc2ccsc2c(=O)n1NC(=O)c1ccccc1	CYP2C9 inh 66.1
COc1ccc(-c2csc(NC(C)=O)n2)cc1OC	CYP2C19 inhib 68, CYP2C9 inh 65
CCOc1ccc(C2Oc3nc(SC)nnc3-c3ccccc3N2C(C)=O)cc1OC (stereo not drawn)	none (no result: F-actin modifier)
Cc1ccc(S(=O)(=O)N2CCCN(S(=O)(=O)c3ccc(C(F)(F)F)cc3)CC2)cc1	CYP2C9 activ 2.5
O=C(O)C1C2C=CC(C2)C1C(=O)OC1CC2CCC1C2 (stereo not drawn)	none
CC(=O)N1CN(C2CCCC2)Cc2c1sc1c2CCCC1	none
CCOC(=O)C(C)c1nc2ccccc2[nH]c1=O (stereo not drawn)	none
CCN(CC)C(=O)CSc1nc2nc(C)cc(C)c2c(=O)[nH]1	none
Cc1[nH]nc2c1C(c1ccsc1)C1=C(CC(C)(C)CC1=O)N2 (stereo not drawn)	none (no result: CYP2C19 inhib, CYP2C9 activ, F-actin modifier, CYP2C9 inh, CYP2C19 act)
COc1cc(C)nc(Oc2ccc(/C=N/O)cc2)n1	none (no result: F-actin modifier)
N#CCCN(C(=O)CO/N=C/c1cccc([N+](=O)[O-])c1)c1ccccc1	none (no result: CYP2C19 inhib, CYP2C9 activ, F-actin modifier, CYP2C9 inh, CYP2C19 act)
COCCN(CC(=O)NC1CCCCC1)C(=O)CSc1nc2ccccc2o1	CYP2C19 inhib 92.1
COc1ccc(OCCSc2nnc(CCNC(=O)c3ccc(OC)cc3)n2C)cc1	none
O=C(Cc1coc(-c2ccc(F)cc2)n1)Nc1ccccc1	CYP2C19 inhib 85.8, CYP2C9 inh 60.8 (no result: E-sel TNF inh, F-actin modifier)
CCOC(=O)c1oc2cc(O)c(CC)cc2c(=O)c1-c1ccc2c(c1)OCCO2	CYP2C9 inh 99 (no result: F-actin modifier)
COc1cccc(CNC(=O)c2ccc(S(=O)(=O)N3CCCC3)cc2)c1	CYP2C9 inh 85.9
COCc1nnc(NC(=O)CSCc2ccccc2)s1	none
CC(C(=O)NC1CCCC1)N(C(=O)CS(=O)CC(=O)Nc1ccc(F)cc1)c1ccc2c(c1)OCCO2 (stereo not drawn)	none (no result: E-sel TNF inh)
O=C(O)CCSc1nnc(-c2cccnc2)n1-c1ccccc1	none (no result: F-actin modifier)
O=C(c1ccc(Cl)cc1)c1cc([N+](=O)[O-])ccc1N1CCOCC1	none (no result: CYP2C19 inhib, CYP2C9 activ, F-actin modifier, CYP2C9 inh, CYP2C19 act)
